Test results published in PubChem BioAssay (NCI).
About 83,000 compounds went through this panel and 20% of them were active in at least one assay; those are over-represented in the sample as a whole.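 Treatment: one concentration, 48 hours, 96-well format. Scoring: percent growth, with anything below 10 considered active.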 Unmarked numbers belong to inactive results. Active and inactive are the calls of the source.

Experiments:
Assay in all cases: NCI-60 one-dose screen, 48 h (100 = growth as untreated, 0 = no growth, -100 = all killed)
Conditions in all cases: 10 µM unless noted
NCI-H23 lung = system: NCI-H23 lung
NCI-H226 lung = system: NCI-H226 lung
NCI-H322M lung = system: NCI-H322M lung
HOP-62 NSCLC = system: HOP-62 NSCLC
NCI-H460 lung = system: NCI-H460 lung
NCI-H522 lung = system: NCI-H522 lung
A549/ATCC NSCLC = system: A549/ATCC NSCLC
786-0 renal = system: 786-0 renal
COLO 205 colon = system: COLO 205 colon
DU-145 prostate = system: DU-145 prostate
K-562 leukemia = system: K-562 leukemia
MALME-3M melanoma = system: MALME-3M melanoma
MDA-MB-231 breast = system: MDA-MB-231 breast
RXF 393 renal = system: RXF 393 renal
SF-268 CNS = system: SF-268 CNS
SF-295 CNS = system: SF-295 CNS
SF-539 CNS = system: SF-539 CNS
UACC-257 melanoma = system: UACC-257 melanoma
M14 melanoma = system: M14 melanoma
HCT-15 colon = system: HCT-15 colon

Row | Compound | growth (NCI-H23 lung) | growth (NCI-H226 lung) | growth (NCI-H322M lung) | growth (HOP-62 NSCLC) | growth (NCI-H460 lung) | growth (NCI-H522 lung) | growth (A549/ATCC NSCLC) | growth (786-0 renal) | growth (COLO 205 colon) | growth (DU-145 prostate) | growth (K-562 leukemia) | growth (MALME-3M melanoma) | growth (MDA-MB-231 breast) | growth (RXF 393 renal) | growth (SF-268 CNS) | growth (SF-295 CNS) | growth (SF-539 CNS) | growth (UACC-257 melanoma) | growth (M14 melanoma) | growth (HCT-15 colon)
1 | COc1ccccc1[C@H]1c2[nH]c3ccccc3c2C[C@H]2C(=O)N(CCCCCCC(=O)NO)CC(=O)N12 | 52.3% | 91.6% | 76.1% | 50.2% | 62.8% | 10.5% | 76.5% | 89.4% | 26.9% | 43.7% | 11.3% | -1.09% (active) | 66% | 65.5% | 94.3% | 71.9% | 40.2% | 26.5% | 36.3% | 87.1%
2 | c1ccc(N2CCN(c3nncc4ccccc34)CC2)nc1 | 105% | 98.1% | 114% | 102% | 108% | 99.4% | 100% | 104% | 106% | 99% | 106% | 109% | 108% | 108% | 103% | 107% | 113% | 99% | 102% | 108%
3 | CCOC(=O)C1=C(COCCN)NC(C)=C(C(=O)OC)C1c1ccccc1Cl (stereo not given) | 83.7% | 91.9% | 80.3% | 89.7% | 60.3% | 73.3% | 71.8% | 70.1% | -51.9% (active) | 98.6% | 59.1% | 74% | 17.4% | 50.9% | 87% | 96.2% | 92.9% | 59% | 48.6% | 64.6%
4 | CCC(O)C(C)(C)C (stereo not given) | 102% | 106% | 127% | 115% | 105% | 106% | 94.2% | 111% | 114% | 108% | 108% | 117% | 117% | 111% | 113% | 97% | 113% | 99.3% | 105% | 102%
5 | COc1ccc(-c2cc(Cc3cccs3)c(=O)n(Cn3ccc4ccccc43)n2)cc1 | 105% | 104% | 110% | 105% | 115% | 95.5% | 104% | 110% | 110% | 110% | 105% | 106% | 100% | 116% | 110% | 101% | 101% | 103% | 106% | 98.4%
6 | CC(C)(C)c1ccc(C(O)CCCN2CCC(C(O)(c3ccccc3)c3ccccc3)CC2)cc1 (stereo not given) | 4.7% (active) | 57.5% | 53.8% | -79.5% (active) | -84.9% (active) | -74.6% (active) | -39.8% (active) | -97.4% (active) | -86.9% (active) | -75.7% (active) | -39.9% (active) | -78.5% (active) | -89.4% (active) | -97.8% (active) | -65.6% (active) | -69.7% (active) | -76.4% (active) | -78.2% (active) | – | -73.7% (active)
7 | CC(=O)n1c2ccccc2c2ccccc21 | 93.7% | 115% | 107% | 93.8% | 117% | 108% | 107% | 90.8% | 148% | 108% | 111% | 126% | 126% | 144% | 115% | 96.7% | 107% | 123% | 103% | 112%
8 | Clc1ncn[nH]1 | 106% | 102% | 98.4% | 98.6% | 111% | 94.9% | 98.1% | 103% | 104% | 110% | 105% | 103% | 112% | 102% | 104% | 78.6% | 99.8% | 95% | – | 98.6%
9 | Clc1ccc(CCC(Cn2ccnc2)Sc2c(Cl)cccc2Cl)cc1 (stereo not given) | 42.5% | 90.6% | 81.3% | 83% | 47.3% | 20.3% | 61.2% | 56.4% | 57.7% | 94.2% | 30.5% | 60.3% | 55.5% | 67.4% | 87.1% | 43.4% | 91.5% | 83.4% | 54.9% | 34%
10 | CCC(C)CC(C)C(=O)c1c(O)ccn(OC)c1=O (stereo not given) | 84.7% | 84.2% | 69.2% | 54.8% | 77.8% | 90.9% | 90.8% | 101% | 109% | 66.8% | 69.3% | 80.7% | 61.7% | 72.5% | 54.2% | 87.1% | 63.2% | 97.7% | 71.1% | 29.9%
11 | COc1ccc(-c2csc(NC(=O)c3cc(OC)c(OC)c(OC)c3)n2)cc1 | 114% | 94.1% | 99.1% | 91.2% | 103% | 107% | 102% | 102% | 105% | 112% | 113% | 96.2% | 109% | 87.9% | 102% | 91.9% | 112% | 98.5% | 116% | 107%
12 | COc1ccc(OC)c(NC(=O)c2cc3oc4ccccc4c3cc2O)c1 | 87.4% | 90.7% | 101% | 72.4% | 100% | 90.6% | 88.4% | 93.1% | 88.8% | 106% | 86.4% | 69.7% | 100% | 143% | 87.9% | 92% | 90.3% | 92% | 95.7% | 96.7%
13 | COc1ccc2c3c(c(OCCCN(C)C)nc2c1)-c1ccc(Cl)cc1C3=O | -2.72% (active) | 32.1% | 3.92% (active) | 10% (active) | -81.2% (active) | -64.3% (active) | -64.1% (active) | -40.3% (active) | -45.2% (active) | 15.3% | -59% (active) | -57.5% (active) | -62.3% (active) | -91.9% (active) | 43.9% | 86% | 13.9% | 86.9% | -59.2% (active) | -89.4% (active)
14 | COc1cc2c(cc1OCCCCCn1c(-c3ccc(OCc4ccccc4)cc3)nc3cc(N4CCOCC4)ccc31)N=C[C@@H]1CCCN1C2=O | 15.5% | -41.1% (active) | 27.8% | 20% | -3.28% (active) | -4.59% (active) | 6.91% (active) | -22.5% (active) | -14% (active) | 29.7% | 36.1% | -29.7% (active) | 9.63% (active) | -26.7% (active) | 14.6% | 7.34% (active) | 11% | – | 9.2% (active) | -22.7% (active)
15 | O=C1C2C3C=CC(O3)C2C(=O)N1Nc1ccccc1 (stereo not given) | 106% | 109% | 124% | 117% | 112% | 117% | 103% | 107% | 124% | 112% | 103% | 120% | 99.8% | 119% | 102% | 107% | – | 104% | 104% | 104%
16 | CCC(CC)NCCCCCNc1cc(OC)cc2cccnc12 | 94.7% | 96.6% | 120% | 84.6% | 105% | 97.7% | 96.1% | 95% | 82.7% | 102% | 85.1% | 119% | 83.9% | 88.1% | 85.3% | 113% | 92% | 101% | – | 92.6%
